In the library only some 17% were active in any assay of this set; here they are far more common.
HepG2 viability: qHTS for Inhibitors of TGF-b: Cytotox Counterscreen. 0.76% of 410,000 active. Potency, µM (doses to about 46.1 µM), without a hit: at the highest dose activity change, negative = cytotoxicity, actives largely listed as cytotoxic. AID 588856, 2011. HepG2 CAGA-GFP viability, ATP luminescence, 18 h
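HepG2 CAGA-GFP cells (1000/well, DMEM with 1% FBS) received compound, then TGF-beta at 500 pg/mL final, and were incubated 18 hours at 37 degrees C. Viability was read by CellTiter-Glo luminescence. Media-only wells were set as complete cell-killing and DMSO as no toxicity.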
TGFb SMAD3 inh: qHTS for Inhibitors of TGF-b; 1.2% of 410,000 active; HepG2 CAGA-GFP TGF-b/SMAD3 reporter, GFP fluorescence, 18 h; TGF-beta stimulated, 500 pg/mL final; Potency, µM (series often up to 46.1 µM), for inactives: top-dose activity, negative = inhibition, most hits filed as inhibitors; AID 588855, 2011; also: % is scaled to controls: 0 for no effect and ±100 for the full control effect; nearly all actives have a fitted effect of over 65% in size
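HEPG2 CAGA-GFP, 1000 cells/well; 2 h settle, 37 C; cpd via pin tool; TGF-b 500 pg/mL final; 18 h, 37 C; GFP imaging ex488/em500-530; %Activity normalised to -TGF-b and +DMSO controls; CRC fit, curve class.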
HT1080NT lethal: qHTS for induction of synthetic lethality in tumor cells producing 2HG: qHTS for the HT-1080-NT fibrosarcoma cell line; HT-1080-NT fibrosarcoma viability, CellTiter-Glo ATP luminescence, 48 h; Potency, µM (doses to about 46.1 µM), for the others: top-dose activity, negative = less viability, hits mostly cytotoxic; 1.6% of 360,000 active; AID 686970, 2013;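 also: NT is the 2HG producing partner of a matched IDH1 knockdown line; 0% = DMSO-treated cells and -100% = media-only wells without cells; nearly all actives have a fitted effect of over 55% in size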
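Luminescent CellTiter-Glo readout after 48 hours of compound exposure at 37 degrees C defined viability of HT-1080-NT cells. Activity was normalized to DMSO wells and cell-free media wells; concentration-response curves were fitted and assigned curve classes.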
DT40 TDP1 CPT: qHTS for Inhibitors of human tyrosyl-DNA phosphodiesterase 1 (TDP1): qHTS in cells in presence of CPT | chicken DT40 Tdp1-/-;hTDP1 cells + 20 nM CPT, ATP luminescence, 48 h | Potency, µM (series often up to 46.2 µM), for inactives: at the highest dose activity change, negative = growth inhibition, hits mostly inhibitors | 12% of 420,000 active | AID 686979, 2013; also: % is scaled to controls: 0 for no effect and ±100 for the full control effect; nearly all actives have a fitted effect of over 55% in size
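Chicken DT40 Tdp1-/- cells stably complemented with human TDP1 were seeded at 400 cells/well in medium containing 20 nM camptothecin, exposed to pin-transferred compounds, and grown at 37 °C for at least 48 hr. Viability was read as ATP luminescence.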
TDP1 cell noCPT: qHTS for Inhibitors of human tyrosyl-DNA phosphodiesterase 1 (TDP1): qHTS in cells in absence of CPT. DT40 Tdp1-/- hTDP1 cells, no CPT, ATP luminescence, 48 h. AID 686978, 2013. 15% of 420,000 active. Potency, µM (highest dose often 46.2 µM), for the others: top-dose activity change, negative = growth inhibition, most hits filed as inhibitors; also: % is scaled to controls: 0 for no effect and ±100 for the full control effect; nearly all actives have a fitted effect of over 55% in size
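Chicken DT40 Tdp1-/- cells complemented with human TDP1, screened without camptothecin (DMSO vehicle only), 400 cells/well. Compounds pin-transferred, cells incubated at 37 °C for at least 48 hr. Growth read as ATP-dependent luminescence (CellTiter-Glo, 30 min at RT).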
HT1080 IDH1KD tx: qHTS for induction of synthetic lethality in tumor cells producing 2HG: qHTS for the HT-1080-IDH1KD cell line; 2% of 360,000 active; Potency, µM (doses to about 46.1 µM), without a hit: at the top dose activity, negative = toxicity, most hits filed as cytotoxic; AID 686971, 2013; HT-1080 IDH1 knockdown viability, ATP luminescence, 48 h;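 also: 0% = DMSO wells and -100% = cell-free medium wells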
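CellTiter-Glo luminescence after 48 h compound exposure at 37 degrees C of IDH1-knockdown HT-1080 cells in 5% FBS RPMI. %Activity scaled between DMSO wells and cell-free media wells, with curves fitted and assigned curve classes.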
An asterisk follows results filed as active; u = inconclusive; x = not tested or not shown. Calls follow the shape of the dose curve; as a rule, active = well fitted curve in the direction sought with a large enough effect; inconclusive = small, poorly fitted or top-dose-only effect, or another doubt; inactive = no such curve, though single readings can be large; an effect the other way counts as inactive or inconclusive. Potency is read from the fitted curve at half-maximal effect.

SMILES	HepG2 viability	TGFb SMAD3 inh	HT1080NT lethal	DT40 TDP1 CPT	TDP1 cell noCPT	HT1080 IDH1KD tx
N#Cc1cnn2ccc(-c3ccc4c(c3)CCC4)nc12	-3%	-10%	-7%	u	-25%	-4%
COc1ccc(NC(=O)c2cc(-c3sc(NC(=O)c4ccccc4)nc3C)n(-c3ccc(Br)cc3)n2)cc1	x	x	-2%	3%	-23%	-1%
O=c1c(Cl)cc(Cl)nn1-c1ccccc1	18µM*	u	u	2.1µM*	1.5µM*	u
Cc1ccc(NC(=O)C(=O)NCCCN2CCOCC2)c(C)c1	2%	1%	0%	-12%	-1%	6%
CN(C)CC1CCCCC1OC(=O)c1ccc(S(=O)(=O)N(C)c2ccccc2)cc1 (stereo not drawn)	-13%	9%	-8%	-16%	-18%	-9%
O=C(c1ccc2ccccc2c1)C1CCCN(S(=O)(=O)c2cccnc2)C1 (stereo not drawn)	-28%	-17%	-10%	23µM*	21µM*	-11%
Cc1cc(C)c(S(=O)(=O)Nc2cc(-c3cn4ccccc4n3)ccc2C)cc1C	-34%	-22%	x	21µM*	21µM*	x
CCN(C(=O)CSc1nc2cc(C(=O)OC)ccc2c(=O)n1Cc1ccco1)c1cccc(C)c1	-16%	18%	-14%	21µM*	u	-21%
COc1ccccc1NC(=O)CCS(=O)(=O)c1cc2c(cc1Cl)NC(=O)CO2	-6%	6%	17%	2%	19%	20%
CCOC(=O)c1ccc(S(=O)(=O)Nc2cc(S(=O)(=O)Nc3ccc(OC)cc3)ccc2O)cc1	-8%	-28%	0%	-3%	-3%	6%
COc1ccc2c(c1)CCc1c-2nc2ccccc2c1N1CCOCC1	-16%	u	u	1.6µM*	2.1µM*	u
O=C(NNC(=S)NC(=O)C12CC3CC(CC(C3)C1)C2)c1ccncc1	-18%	-6%	13µM*	u	u	7.9µM*
Cc1cccc(OC(C)C(=O)Nc2nonc2-c2ccc(Br)cc2)c1C (stereo not drawn)	-5%	-10%	x	26µM*	16µM*	x
O=C(C1COc2ccccc2O1)N1CCN(c2nc3ccc(F)cc3s2)CC1 (stereo not drawn)	-19%	u	x	u	21µM*	x
CCCNC(=O)CN(C)CC(=O)Nc1ccccc1C#N	0%	-11%	-2%	27%	2%	3%
Cc1ccc(N2CCN(C(=O)C3CCN(S(=O)(=O)c4ccc5c(c4)oc(=O)n5C)CC3)CC2C)cc1 (stereo not drawn)	-14%	-6%	x	5.8µM*	3.7µM*	x
Cc1ccc(CNC(=S)Nc2ccc(C)c([N+](=O)[O-])c2)cc1	-19%	0%	6%	23µM*	15µM*	1%
Nc1[nH]c(C(=O)c2ccccc2)c(-c2cccc3ccccc23)c1C(=O)NCc1ccccc1	x	x	10%	u	23µM*	10%
COc1ccc(C(=O)N2CCc3cc4c(cc3C2C)OCCCO4)cc1 (stereo not drawn)	-37%	u	-1%	21µM*	21µM*	-6%
CC(=O)Nc1ccn(C2OC(C(COC(C)=O)NC(=O)C(CCCCNC(=O)OCc3ccccc3)NC(=O)OC(C)(C)C)C(OC(C)=O)C2OC(C)=O)c(=O)n1 (stereo not drawn)	-4%	-21%	x	x	x	x
COc1cccc(-c2ccc3ncnc(N(C)C)c3c2)c1	x	x	x	21µM*	u	x
c1ccc(-c2nc(-c3ccncc3)no2)cc1	-49%	-2%	5%	-20%	-19%	-1%
O=C(CNC(=O)C12CC3CC(CC(C3)C1)C2)Nc1ncccc1O	5%	6%	-1%	-23%	21%	6%
CCCN(CCC)C(=O)c1cc2c(=O)n3cccc(C)c3nc2s1	-17%	0%	-3%	u	18µM*	-3%
O=C(Cn1cccc1C(=O)c1ccccc1)NCCCN1CCOCC1	-14%	2%	21%	-25%	-16%	21%
SMILES	HepG2 viability	TGFb SMAD3 inh	HT1080NT lethal	DT40 TDP1 CPT	TDP1 cell noCPT	HT1080 IDH1KD tx
CNc1cccc(-c2c(OC)cccc2OC)n1	-4%	-2%	-27%	u	u	-2%
CCOc1ccc(/C=C/c2nc(C#N)c(Nc3ccc(OCC)cc3)o2)cc1	-5%	2%	x	23µM*	23µM*	x
Cc1cccc(NC(=O)CSc2ncc3c(n2)-c2cc(Cl)ccc2N(C)S3(=O)=O)c1C	-2%	-16%	x	u	u	x
CCNC(=O)NCCCOc1cccc(CN2CCCCC2)c1	x	x	x	-18%	-6%	x
Fc1ccccc1-c1nc(NCC2CC2)nc2ccsc12	-2%	-1%	1%	u	u	-11%
Cc1cc(Oc2cc(NN3CCCCC3)c([N+](=O)[O-])cc2[N+](=O)[O-])c(C(=O)c2ccccc2)cc1Cl	-9%	-7%	0%	21µM*	u	2%
O=C(COC(=O)c1cc[n+]([O-])cc1)NC(=O)c1ccc(OC(F)F)cc1	-1%	22%	-5%	-8%	-6%	27%
CN(C(=O)Cn1cnc2onc(-c3ccc(F)cc3)c2c1=O)c1ccccc1Cl	-33%	u	x	21µM*	u	x
COc1ccc(-n2c(=O)c3c4c(sc3n(Cc3ccc(C)cc3C)c2=O)CCC4)c(OC)c1	5.6µM*	1%	x	18µM*	u	x
